Experimental data taken from PubChem BioAssay (NCATS).
Results filed as inconclusive are left out. A call without a number means that no potency is given here. Values without a mark were called inactive. Active and inactive are the calls of the source. Calls come from the whole dose curve; as a rule, active = well fitted cell-killing curve with a large enough effect; inconclusive = small, poorly fitted or top-dose-only effect, or effect the other way; inactive = no such curve, though single readings can be large or run the other way.

Experiments:
[1] = Viability qHTS for spleen associated tyrosine kinase inhibitor (SYKi) naive MV4-11 cells (AID 1963823); note: nearly all actives have a fitted effect of over 40% in size
Procedure, shortened: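 Cells: MV4-11, SYK inhibitor naive, 500 per well. Treatment: library compounds, 72 hr, 37 C, 5% CO2. Read-out: CellTiter-Glo luminescence after 10 min RT.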

[2] = Viability qHTS for spleen associated tyrosine kinase inhibitor (SYKi) drug resistant MV4-11 cells (AID 1963824); note: nearly all actives have a fitted effect of over 35% in size
Procedure, shortened: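 SYK inhibitor-resistant MV4-11 AML cells, 500 per well, added to predispensed compounds and incubated 72 hr at 37 C, 5% CO2. Viability measured by CellTiter-Glo luminescence after 10 min at room temperature.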
Potency is the fitted concentration of half-maximal effect.

O=C(O)C[C@H]1CCC(=O)[C@@H]1C/C=C\CCO
Potency [1]: inactive | Potency [2]: inactive

Cc1ccc(NS(=O)(=O)c2cc3c(cc2N[C@@H](C)CO)NC(=O)CC3)cc1Cl
Potency [1]: 16.4 µM (active) | Potency [2]: 11.6 µM (active)

CCCC(CCC)C(=O)NCc1ccc2c(cnn2-c2ccccc2OC)c1
Potency [1]: 10.3 µM (active) | Potency [2]: 8.2 µM (active)

NC1CCCCN(c2c(F)cc3c(=O)c(C(=O)O)cn(C4CC4)c3c2Cl)C1 (stereo not given)
Potency [1]: inactive | Potency [2]: inactive

C=C1C(=O)O[C@H]2[C@H]1[C@@H](OC(=O)/C(C)=C\C)C[C@]1(C)O[C@@H]1[C@H]1O[C@H]1C(=C)[C@H]2O
Potency [1]: 8.05 µM (active) | Potency [2]: 3.6 µM (active)

CNS(=O)(=O)Nc1nccc(Cc2c(C)c3ccc(Oc4ncccn4)cc3oc2=O)c1F
Potency [1]: 0.417 µM (active) | Potency [2]: 0.59 µM (active)

C=C(C=O)[C@]1(O)C[C@@]2(C)C(=CC1=O)C=C[C@H](OC(=O)/C=C/C=C/[C@H](C)CC)[C@@H]2C
Potency [1]: 1.12 µM (active) | Potency [2]: 0.796 µM (active)

Cc1csc2c(N[C@@H](C)CN3CCN(S(=O)(=O)c4ccc(Cl)c(Cl)c4)CC3)ncnc12
Potency [1]: 0.259 µM (active) | Potency [2]: 0.231 µM (active)

CC1=CC(=O)CC(C)(C)[C@H]1/C=C/C(CO)O[C@@H]1O[C@H](CO)[C@@H](O)[C@H](O)[C@H]1O (stereo not given in full)
Potency [1]: inactive | Potency [2]: inactive

O=C(NS(=O)(=O)c1ccc(Br)s1)c1ccc(Cl)cc1Cl
Potency [1]: 7.31 µM (active) | Potency [2]: 9.2 µM (active)

CC(C)C(C#N)O[C@@H]1O[C@H](CO[C@@H]2O[C@@H](C)[C@H](O)[C@@H](O)[C@H]2O)[C@@H](O)[C@H](O)[C@H]1O (stereo not given in full)
Potency [1]: inactive | Potency [2]: inactive

C=C1C(=O)O[C@H]2C3=C(C)CCC[C@]3(C)C(=O)C[C@@H]12
Potency [1]: 1.3 µM (active) | Potency [2]: 0.92 µM (active)

C[C@@H]1O[C@@H](O[C@H]2[C@H](O[C@H]3[C@H](O[C@H]4CC[C@@]5(C)C(CC[C@]6(C)C5CC=C5[C@@H]7CC(C)(C)C[C@@H](O)[C@]7(C)CC[C@]56C)[C@@]4(C)CO)O[C@H](C(=O)O)[C@@H](O)[C@@H]3O)OC[C@H](O)[C@@H]2O)[C@H](O)[C@H](O)[C@H]1O (stereo not given in full)
viability (% of control) [1]: 76.2% [at 9.25 µM] | viability, % of control [2]: 84.4% [at 9.25 µM]

OC[C@@]1(O)CO[C@H](OC[C@H]2O[C@@H](OC(CCCCc3ccc(O)cc3)CCc3ccc(O)cc3)[C@H](O[C@H]3OC[C@](O)(CO)[C@H]3O)[C@@H](O)[C@@H]2O)[C@@H]1O (stereo not given in full)
Potency [1]: inactive | Potency [2]: inactive

Cc1nc(CNc2ncnc3ccc(-c4ccc5c(c4)OCO5)cc23)cs1
Potency [1]: 14.6 µM (active) | Potency [2]: 23.1 µM (active)

O=C(Nc1ccc(S(=O)(=O)C(F)(F)F)cc1)C1=CCN(c2ncccc2C(F)(F)F)CC1
Potency [1]: 5.8 µM (active) | Potency [2]: 3.66 µM (active)

NCc1ccc(Nc2ncc(F)c(Nc3ccccc3)n2)cc1
Potency [1]: 0.651 µM (active) | Potency [2]: 1.46 µM (active)

CC1(C)CCCC2(C)C=C(C(=O)O)C(O)CC12 (stereo not given)
Potency [1]: inactive | Potency [2]: inactive

CC1C2=CC(=O)OC2(O)CC2C1C(OC(=O)c1ccccc1)C(OC(=O)c1ccccc1)C1(O)C2(C)CCC(O)C1(C)C(=O)O (stereo not given)
Potency [1]: inactive | Potency [2]: inactive

CC(C)=CCC[C@](C)(O[C@@H]1O[C@H](CO[C@@H]2O[C@H](CO)[C@@H](O)[C@H](O)[C@H]2O)[C@@H](O)[C@H](O)[C@H]1O)C1CC[C@]2(C)[C@@H]1[C@H](O)CC1[C@@]3(C)CC[C@H](O[C@@H]4O[C@H](CO)[C@@H](O)[C@H](O)[C@H]4O[C@@H]4O[C@H](CO)[C@@H](O)[C@H](O)[C@H]4O)C(C)(C)[C@@H]3CC[C@]12C (stereo not given in full)
viability (% of control) [1]: 64.5% [at 9.25 µM] | viability, % of control [2]: 69.6% [at 9.25 µM]

CC1OC2OC(=O)C3(C)CC4=C(CO)C5=C(CC(=O)C4(C)C(C1=O)C23)C(C)(C)OC(=O)C5 (stereo not given)
Potency [1]: inactive | Potency [2]: inactive

CC1=C(C)C(=O)OC(C(C)C2C(O)CC3C4C5OC5C5(O)CC(OC6OC(CO)C(O)C(O)C6O)CC(O)C5(C)C4CCC32C)C1 (stereo not given)
Potency [1]: inactive | Potency [2]: inactive

C=C(C)C(=O)OC1CC2(C)OC(=CC2=O)C(=C)CC2OC(=O)C(COC)C12 (stereo not given)
Potency [1]: 1.61 µM (active) | Potency [2]: 1.61 µM (active)

Cc1sc2c(c1C)C(c1ccc(Cl)cc1)=N[C@@H](CC(=O)Nc1ccc(OCCOCCOCCOCCNc3cccc4c3C(=O)N(C3CCC(=O)NC3=O)C4=O)cc1)c1nnc(C)n1-2 (stereo not given in full)
Potency [1]: inactive | Potency [2]: 0.0166 µM (active)

C/C=C(\C)C(=O)OC[C@H]1O[C@H](O[C@H]2O[C@H](CO)[C@@H](O)[C@H](O)[C@H]2O[C@@H]2O[C@H](CO)[C@@H](O)[C@H](O)[C@H]2O)[C@H](O[C@@H]2O[C@H](CO)[C@@H](O)[C@H](O)[C@H]2O)[C@@H](O)[C@@H]1O
Potency [1]: inactive | Potency [2]: inactive

O=C(N/N=C/c1ccccc1O)c1ccncc1
Potency [1]: 0.944 µM (active) | Potency [2]: 0.75 µM (active)

CC1(C)CC[C@@]2(C(=O)O[C@@H]3O[C@H](CO)[C@@H](O)[C@H](O)[C@H]3O)C(C1)C1=CCC3[C@@]4(C)CC[C@@H](O[C@@H]5O[C@H](C(=O)O)[C@@H](O[C@@H]6OC[C@@H](O)[C@H](O)[C@H]6O)[C@H](O[C@@H]6OC[C@](O)(CO)[C@H]6O)[C@H]5O)C(C)(C)C4CC[C@@]3(C)[C@]1(C)C[C@H]2O (stereo not given in full)
viability (% of control) [1]: 11.6% [at 9.25 µM] | viability, % of control [2]: 12% [at 9.25 µM]

CN1CCC(c2c(O)cc(O)c3c(=O)cc(-c4ccccc4Cl)oc23)C(O)C1 (stereo not given)
Potency [1]: 0.259 µM (active) | Potency [2]: 0.206 µM (active)

C=C1C[C@]23C[C@H]1CC[C@H]2C1=C[C@H]2OC(=O)[C@@](C)([C@H]1[C@@H]3C(=O)O)[C@H]2O
Potency [1]: inactive | Potency [2]: inactive

Cc1cc(C)c(Nc2ccnc(Nc3ccc(C#N)cc3)n2)c(C)c1
Potency [1]: 2.31 µM (active) | Potency [2]: 4.11 µM (active)

C=C1CCC2C(C)(C)C(O)CCC2(C)C1CCC(C)CCO (stereo not given)
Potency [1]: 9.04 µM (active) | Potency [2]: 12.8 µM (active)

CC1(C)CC[C@]2(C(=O)O)CC[C@]3(C)C(=CCC4[C@@]5(C)C[C@@H](O)[C@H](O)[C@@](C)(CO)C5CC[C@]43C)C2C1 (stereo not given in full)
Potency [1]: inactive | Potency [2]: 7.96 µM (active)

CC(C)n1cc(-c2ccc(Oc3ccccc3)cc2)c2c(N)ncnc21
Potency [1]: 0.092 µM (active) | Potency [2]: 0.206 µM (active)

CC(=O)c1c(C)cccc1O[C@@H]1O[C@H](CO)[C@@H](O)[C@H](O)[C@H]1O
Potency [1]: inactive | Potency [2]: inactive

COc1ccnc2[nH]cc(C(=O)C(=O)N3CCN(C(=O)c4ccccc4)CC3C)c12 (stereo not given)
Potency [1]: inactive | Potency [2]: inactive

C#Cc1cnc2[nH]c(=O)n(C(CC)CC)c2n1
Potency [1]: inactive | Potency [2]: inactive

CC1(C)CC[C@]23CO[C@@]4(CCC5[C@@]6(C)CC[C@H](O[C@@H]7OC[C@H](O[C@@H]8O[C@H](CO)[C@@H](O)[C@H](O)[C@H]8O)[C@H](O)[C@H]7O[C@@H]7O[C@H](CO)[C@@H](O[C@@H]8O[C@H](CO)[C@@H](O)[C@H](O)[C@H]8O)[C@H](O)[C@H]7O)[C@@](C)(CO)C6CC[C@@]5(C)[C@]4(C)C[C@H]2OC2OCC(O)C(O)C2O)C3C1 (stereo not given in full)
Potency [1]: 1.95 µM (active) | Potency [2]: 3.09 µM (active)

C=CS(=O)(=O)NC1CCN(C(=O)CNc2cc(I)c(Cl)cc2OC)CC1
Potency [1]: 3.26 µM (active) | Potency [2]: 2.06 µM (active)

CC(/C=C/C1(O)C2(C)COC1(C)CC(=O)C2)O[C@@H]1O[C@H](CO)[C@@H](O)[C@H](O)[C@H]1O (stereo not given in full)
Potency [1]: inactive | Potency [2]: inactive

COc1cc(C(=O)OC[C@@]2(O)CO[C@@H](O[C@H]3[C@H](Oc4ccc(C(=O)O)cc4OC)O[C@H](CO)[C@@H](O)[C@@H]3O)[C@@H]2O)ccc1O
Potency [1]: inactive | Potency [2]: inactive

O=C(/C=C/c1ccc(O)c(O)c1)O[C@@H]1[C@@H](O)[C@H](OC2CCCCC2O)O[C@H](CO)[C@H]1O (stereo not given in full)
Potency [1]: inactive | Potency [2]: inactive

COC(=O)C1=CO[C@@H](O[C@@H]2O[C@H](CO)[C@@H](O)[C@H](O)[C@H]2O)[C@@H]2[C@@H](C(=O)OC)[C@@H](O)C(O)[C@H]12 (stereo not given in full)
Potency [1]: inactive | Potency [2]: inactive

CNS(=O)(=O)c1ccccc1Nc1nc(Nc2ccc(N3CCN(C)CC3)cc2OC)ncc1Cl
Potency [1]: 0.0206 µM (active) | Potency [2]: 0.0366 µM (active)

COc1cc2ncnc(Nc3cccc(O)c3)c2cc1OC
Potency [1]: 0.411 µM (active) | Potency [2]: 0.651 µM (active)

COC(=O)C1=COC(OC2OC(CO)C(O)C(O)C2O)C2C1CC(OC(=O)C(O)CC(=O)O)C2C (stereo not given)
Potency [1]: inactive | Potency [2]: inactive

CC1=C[C@H]2[C@@H](CC1=O)[C@H](C)C[C@H](O)[C@H]2C(C)C
Potency [1]: inactive | Potency [2]: inactive

COc1cc(C(O)C2COC(c3ccc(OC4OC(CO)C(O)C(O)C4O)c(OC)c3)C2CO)ccc1O (stereo not given)
Potency [1]: 4.47 µM (active) | Potency [2]: inactive

CO/N=C(/C(=O)N[C@@H]1C(=O)N2C(C(=O)O)=C(CSC(=O)c3ccco3)CS[C@H]12)c1csc(N)n1
Potency [1]: inactive | Potency [2]: inactive

CC(C)C1NC(=O)C2CCCN2C1=O (stereo not given)
Potency [1]: inactive | Potency [2]: inactive

Cc1cc(C)cc(C(=O)NOCCCCCC(=O)NO)c1
Potency [1]: 0.92 µM (active) | Potency [2]: 0.58 µM (active)

CC(=O)NCCCCn1c2c(c3ccccc31)C(=O)NCC2
Potency [1]: inactive | Potency [2]: inactive

CC(C)CC[C@@H](O)[C@](C)(O)[C@H]1CC[C@@]2(O)C3=CC(=O)[C@@H]4C[C@@H](O)[C@@H](O)C[C@]4(C)[C@H]3CC[C@]12C
Potency [1]: inactive | Potency [2]: inactive

CC(C)(OC1OC(CO)C(O)C(O)C1O)C1CCC(O)(CO)C2CC(=O)C(C)(O)C2C1 (stereo not given)
Potency [1]: inactive | Potency [2]: inactive

Nc1ncnc2c1c(I)cn2[C@@H]1C[C@H](N)[C@@H](O)[C@H]1O
Potency [1]: 2.91 µM (active) | Potency [2]: 6.51 µM (active)

OC[C@H]1O[C@@H](OCCc2ccccc2)[C@H](O[C@@H]2OC[C@@H](O)[C@H](O)[C@H]2O)[C@@H](O)[C@@H]1O
Potency [1]: inactive | Potency [2]: inactive
